Assay [1] is described as follows: qHTS assay to identify small molecule agonists of the sonic hedgehog signaling (Shh) pathway (AID 1259368; calls by dose curve;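 further: NIH/3T3-derived 3T3Gli1-Luc cells carrying a stable Gli1-driven firefly luciferase reporter; series mostly up to about 92 µM; nearly all actives have a fitted effect of over 15% in size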). The procedure, abridged:
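A Gli1 transcriptional response element controlled firefly luciferase in 3T3Gli1-Luc cells. Compounds and a positive control were added 4 hr after plating, and cells were incubated a further 24 hr at 37 C before luminescence detection.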
A general note: Quantitative high-throughput screening tests each substance at several concentrations.

Assay [2] in a line: qHTS assay to identify small molecule antagonists of the sonic hedgehog signaling (Shh) pathway (AID 1259369; calls by dose curve; further: nearly all actives have a fitted effect of over 45% in size). The method in brief: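 For antagonist detection, the reporter line received test compounds together with conditioned medium, incubated 24hr at 37 C, 5% CO2, then luminescence was recorded following 30min room-temperature luciferase reagent incubation.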
The target in assay [3] is Estrogen receptor beta (Homo sapiens) (UniProt Q92731). Put plainly: qHTS assay to identify small molecule agonists of the estrogen receptor beta (ER-beta) signaling pathway (AID 1259377; active means well fitted activation curve with a large enough effect in the signal ratio in the repeat runs, not every such curve was filed as active; the % refers to the signal ratio). The procedure, abridged: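 Reporter cells (HEK293T, ER-beta-UAS-bla) receive compounds or DMSO after a 6 hr pre-incubation. They then incubate 16 hr at 37C/5% CO2, and fluorescence from LiveBLAzer B/G substrate is measured after 2 hours at room temperature.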
Chain of Estrogen receptor beta (Homo sapiens) (Q92731 whole entry, looked up): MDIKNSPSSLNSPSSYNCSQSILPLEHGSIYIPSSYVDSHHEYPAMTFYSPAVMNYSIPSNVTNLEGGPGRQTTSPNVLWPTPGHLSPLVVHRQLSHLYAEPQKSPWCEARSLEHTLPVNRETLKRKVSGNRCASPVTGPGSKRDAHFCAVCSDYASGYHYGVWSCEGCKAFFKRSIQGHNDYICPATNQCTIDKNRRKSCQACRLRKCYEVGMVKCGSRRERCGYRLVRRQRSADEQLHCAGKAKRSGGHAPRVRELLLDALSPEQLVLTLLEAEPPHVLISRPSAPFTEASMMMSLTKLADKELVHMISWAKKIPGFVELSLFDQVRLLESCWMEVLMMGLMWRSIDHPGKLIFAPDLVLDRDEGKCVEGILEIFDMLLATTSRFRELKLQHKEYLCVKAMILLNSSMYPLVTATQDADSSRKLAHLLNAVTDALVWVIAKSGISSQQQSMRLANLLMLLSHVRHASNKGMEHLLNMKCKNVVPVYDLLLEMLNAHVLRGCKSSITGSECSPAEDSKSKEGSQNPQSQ

The target is the same in assay [4]. Put plainly: qHTS assay to identify small molecule antagonists of the estrogen receptor beta (ER-beta) signaling pathway (AID 1259378; active means well fitted inhibition curve with a large enough effect in the signal ratio in the repeat runs, not every such curve was filed as active; the % refers to the signal ratio). The procedure, abridged: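 Antagonist mode: compounds added to beta-lactamase reporter HEK293T ER-beta-UAS cells stimulated with E2 (1nM final), 16 hr at 37C. LiveBLAzer B/G FRET substrate, 2 hours room temperature, fluorescence read-out.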

Assay [5] in a line: qHTS assay to identify small molecule agonists of the androgen receptor (AR) signaling pathway in the presence of an antagonist - cell viability counter screen (AID 1259379).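 Further: MDA-kb2 human breast cancer cells carrying an MMTV luciferase reporter; series mostly up to about 92 µM; nearly all actives have a fitted effect of over 25% in size.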 The method in brief: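 Seed MDA-kb2 at 3,000 cells/well; incubate 5 hr, 37C, 0% CO2. Add nilutamide to 3.0uM final, then pin compounds at 15 concentrations. Incubate 16 hr. Add CellTiter-Fluor at 15 hr, read fluorescence after 1 hr.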

Assay [6] can be described thus: qHTS assay to identify small molecule agonists of the estrogen receptor beta (ER-beta) signaling pathway - cell viability counter screen (AID 1259380). Further: nearly all actives have a fitted effect of over 30% in size. Further: potency means the concentration at half of the fitted maximal effect. The procedure, abridged: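 CellTiter-Glo read, 30 min RT, same wells as bla assay; cells ER-beta-UAS-bla HEK293T; 16 hr compound, 37C; medium 2% charcoal-stripped FBS.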
Assay [7] in a line: qHTS assay to identify small molecule antagonists of the estrogen receptor beta (ER-beta) signaling pathway - cell viability counter screen (AID 1259382).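 Further: HEK293T cells carrying ER-beta-UAS-bla reporter stimulated with estradiol; series mostly up to about 92 µM; nearly all actives have a fitted effect of over 55% in size.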 The procedure, abridged: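 In this multiplexed counter screen, cells were seeded at 2,000 per well in medium with 2% charcoal-stripped FBS and incubated 6 hr before compound and 1nM final E2 were added. Sixteen hours later, ATP-based luminescence reported viability.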

Assay [8] concerns the target Estrogen receptor (Homo sapiens) (UniProt P03372). Nature of the assay: qHTS assay to identify small molecule agonists of the estrogen receptor alpha (ER-alpha) signaling pathway in the presence of an antagonist (AID 1259383; calls by dose curve; further: top concentration of the series differs between compounds; nearly all actives have a fitted effect of over 15% in size). The method in brief:
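Stably transfected VM7Luc4E2 reporter cells, kept 5 days in charcoal-stripped serum, received ICI-182,780 at 10.0nM final before compound addition. Following 22hr incubation at 37C and 5% CO2, luciferase signal was read by luminescence.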

Assay [9] in a line: qHTS assay to identify small molecule agonists of the estrogen receptor alpha (ER-alpha) signaling pathway in the presence of an antagonist - cell viability counter screen (AID 1259386).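 Further: series mostly up to about 92 µM; cells exposed to compounds for 22 h at 37 °C before the viability read; nearly all actives have a fitted effect of over 30% in size.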 The procedure, abridged:
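Viability counter screen using VM7Luc4E2 (full-length ER-alpha, four ERE-luciferase). The cells were treated with compounds alongside ICI-182,780 10.0nM for 22hr, and live-cell protease fluorescence was quantified with CellTiter-Fluor.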

The target in assay [10] is Progesterone receptor (Homo sapiens) (UniProt P06401). Nature of the assay: qHTS assay to identify small molecule agonists of the progesterone receptor (PR) signaling pathway (AID 1346784; calls by dose curve; further: nearly all actives have a fitted effect of over 30% in size). The procedure, abridged:
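Reporter assay, GripTite PR-UAS-bla HEK 293T cells: 16 hr exposure to DMSO-dissolved compounds at 37C, 5% CO2, in steroid-depleted (2% charcoal-stripped FBS) medium; beta-lactamase measured by FRET fluorescence.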

Assay [11] shares this target. Put plainly: qHTS assay to identify small molecule antagonists of the progesterone receptor (PR) signaling pathway (AID 1346795; active means well fitted inhibition curve with a large enough effect in the signal ratio in the repeat runs, not every such curve was filed as active; the % refers to the signal ratio). The procedure, abridged: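 Stimulus R5020 at 1 nM final; cells HEK293T PR-UAS-bla; medium with 2% charcoal-stripped FBS; compound exposure 16 hr at 37C, 5% CO2; detection by FRET beta-lactamase substrate, 2 hr, room temperature.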
The nature of assay [12]: qHTS assay to identify small molecule antagonists of the progesterone receptor (PR) signaling pathway - cell viability counter screen (AID 1346798). Further: series mostly up to about 92 µM; nearly all actives have a fitted effect of over 50% in size. The method in brief:
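In the same plates used for the beta-lactamase readout, cell viability of compound- and R5020-treated PR-UAS-bla HEK293T cells (16 hr, 37C) was assessed by CellTiter-Glo luminescence.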

Assay [13] in a line: qHTS assay to identify small molecule antagonists of the TGF-beta/Smad signaling pathway - cell viability counter screen (AID 1346824). Further: nearly all actives have a fitted effect of over 50% in size. The procedure, abridged:
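Cytotoxicity counter-screen run in the same wells as the beta-lactamase Smad reporter read: CellTiter-Glo luminescence after 30 min at room temperature. HEK 293T SBE-bla cells had 5 hr compound exposure at 37 C with TGF-beta1 (0.25 ng/mL stock).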

A short description of assay [14]: qHTS assay to identify small molecule agonists of the TGF-beta/Smad signaling pathway - cell viability counter screen (AID 1346829). Further: top concentration of the series differs between compounds; nearly all actives have a fitted effect of over 45% in size. The method in brief: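 Here the cytotoxicity of library compounds is measured in SBE-bla HEK 293T cells treated for 5 hr, using CellTiter-Glo added to wells already read for the beta-lactamase reporter.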
Assay [15] can be described thus: qHTS assay to identify small molecule agonists of the TGF-beta/Smad signaling pathway (AID 1346859; active means well fitted activation curve with a large enough effect in the signal ratio in the repeat runs, not every such curve was filed as active; the % refers to the signal ratio; further: series mostly up to about 77 µM). The method in brief: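 Screening used HEK 293T SBE-bla cells at 4,000/well. Test agents: 5 hr, 37 C. Detection: FRET substrate, 2 hr RT, then excitation 405 nm with emissions at 460 and 530 nm.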
For assay [16], the target named is Thyrotropin-releasing hormone receptor (Homo sapiens) (UniProt P34981). Nature of the assay: qHTS assay to identify small molecule antagonists of the thyrotropin-releasing hormone receptor (TRHR) signaling pathway (AID 1346877; active means well fitted inhibition curve with a large enough effect in the repeat runs, not every such curve was filed as active; further: series mostly up to about 51 µM). The procedure, abridged: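 Following an 18 h incubation at 37 °C and a 2 h calcium dye load, TRHR-HEK293 cells were exposed to compound (5 min, room temperature) and challenged with TRH, 1 nM final.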
Chain of Thyrotropin-releasing hormone receptor (Homo sapiens) (P34981 whole entry, looked up): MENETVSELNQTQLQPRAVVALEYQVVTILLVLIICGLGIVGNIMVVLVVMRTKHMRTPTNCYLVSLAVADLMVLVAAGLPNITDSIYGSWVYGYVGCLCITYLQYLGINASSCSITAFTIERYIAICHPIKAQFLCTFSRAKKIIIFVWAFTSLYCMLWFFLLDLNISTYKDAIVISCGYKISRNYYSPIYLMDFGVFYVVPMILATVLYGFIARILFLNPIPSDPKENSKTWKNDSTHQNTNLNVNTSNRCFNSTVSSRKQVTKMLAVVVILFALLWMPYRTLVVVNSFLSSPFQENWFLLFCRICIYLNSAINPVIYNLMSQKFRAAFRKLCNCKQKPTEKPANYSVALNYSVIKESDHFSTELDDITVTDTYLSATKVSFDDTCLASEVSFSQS

A short description of assay [17]: qHTS assay to identify small molecule agonists or antagonists of the thyroid stimulating hormone receptor (TSHR) signaling pathway - wild type cell line counter screen (AID 1259384; calls by dose curve). The procedure, abridged: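 Counter screen in untransfected Hek293: compounds (15-point titration, triplicate) plus phosphodiesterase inhibitor Ro20-1724 added after 18 h plating; 30 min RT. Intracellular cAMP via competitive d2/cryptate immunoassay, 1 h incubation.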

The target of assay [18] is Thyrotropin receptor (Homo sapiens) (UniProt P16473). Put plainly: qHTS assay to identify small molecule antagonists of the thyroid stimulating hormone receptor (TSHR) signaling pathway (AID 1259385; calls by dose curve; further: nearly all actives have a fitted effect of over 20% in size). The method in brief:
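Antagonist mode: compound-treated TSHR-expressing HEK293 cells were stimulated with 1.5 ng/mL TSH (final) in presence of Ro20-1724 for 30 min at RT. HTRF cAMP detection after 1 h; each compound tested at 15 concentrations, triplicate.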

A short description of assay [19]: qHTS assay to identify small molecule agonists of the progesterone receptor (PR) signaling pathway - cell viability counter screen (AID 1346799; calls by dose curve; further: nearly all actives have a fitted effect of over 45% in size). The method in brief:
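Multiplexed viability read: CellTiter-Glo luminescence, 30 min RT, following LiveBLAzer FRET measurement on PR-UAS-bla HEK293T cells exposed to compounds 16 hr.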

Assay [20] addresses Androgen receptor (Homo sapiens) (UniProt P10275). Nature of the assay: qHTS assay to identify small molecule agonists of the androgen receptor (AR) signaling pathway in the presence of an antagonist (AID 1259381; calls by dose curve; further: nearly all actives have a fitted effect of over 15% in size). The method in brief: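 Test compounds at 15 concentrations were incubated for 16hr with MDA-kb2 reporter cells in presence of 3.0uM nilutamide (final). Signal: ONE-Glo luciferase luminescence.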

Structures are written as SMILES. Results filed as inconclusive are left out. Activity calls are given as the source filed them. Unless noted, the call rests on the fitted dose curve; in most records, active means well fitted curve in the direction sought with a large enough effect in the repeat runs; inconclusive means weak or mixed curves; inactive means no such curve, though single readings can be large; an effect the other way counts as inactive or inconclusive.

Chain of Progesterone receptor (Homo sapiens) (P06401 whole entry, looked up): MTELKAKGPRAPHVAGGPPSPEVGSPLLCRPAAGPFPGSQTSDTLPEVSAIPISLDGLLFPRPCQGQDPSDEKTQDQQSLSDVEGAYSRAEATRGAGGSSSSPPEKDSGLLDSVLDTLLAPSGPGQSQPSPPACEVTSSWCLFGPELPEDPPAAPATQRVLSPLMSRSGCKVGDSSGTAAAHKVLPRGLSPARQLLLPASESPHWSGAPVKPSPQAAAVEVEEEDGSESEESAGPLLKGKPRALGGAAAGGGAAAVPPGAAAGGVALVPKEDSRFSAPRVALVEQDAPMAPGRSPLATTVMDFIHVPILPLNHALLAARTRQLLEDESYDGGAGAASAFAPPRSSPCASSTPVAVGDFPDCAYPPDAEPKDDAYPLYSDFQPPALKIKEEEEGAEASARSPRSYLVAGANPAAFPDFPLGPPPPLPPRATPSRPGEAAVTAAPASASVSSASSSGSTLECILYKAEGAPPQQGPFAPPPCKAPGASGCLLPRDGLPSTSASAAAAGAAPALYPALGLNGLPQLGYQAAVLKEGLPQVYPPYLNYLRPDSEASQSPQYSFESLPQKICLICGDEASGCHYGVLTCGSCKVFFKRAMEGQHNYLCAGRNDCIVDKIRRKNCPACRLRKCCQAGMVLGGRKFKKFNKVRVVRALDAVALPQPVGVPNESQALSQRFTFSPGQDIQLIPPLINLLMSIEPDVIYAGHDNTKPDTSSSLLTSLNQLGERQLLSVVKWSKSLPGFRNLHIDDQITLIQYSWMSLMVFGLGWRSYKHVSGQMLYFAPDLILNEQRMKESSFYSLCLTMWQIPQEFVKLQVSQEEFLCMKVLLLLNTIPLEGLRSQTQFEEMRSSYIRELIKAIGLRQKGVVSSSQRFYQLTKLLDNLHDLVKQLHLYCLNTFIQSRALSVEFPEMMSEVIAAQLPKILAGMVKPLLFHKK
Chain of Estrogen receptor (Homo sapiens) (P03372 whole entry, looked up): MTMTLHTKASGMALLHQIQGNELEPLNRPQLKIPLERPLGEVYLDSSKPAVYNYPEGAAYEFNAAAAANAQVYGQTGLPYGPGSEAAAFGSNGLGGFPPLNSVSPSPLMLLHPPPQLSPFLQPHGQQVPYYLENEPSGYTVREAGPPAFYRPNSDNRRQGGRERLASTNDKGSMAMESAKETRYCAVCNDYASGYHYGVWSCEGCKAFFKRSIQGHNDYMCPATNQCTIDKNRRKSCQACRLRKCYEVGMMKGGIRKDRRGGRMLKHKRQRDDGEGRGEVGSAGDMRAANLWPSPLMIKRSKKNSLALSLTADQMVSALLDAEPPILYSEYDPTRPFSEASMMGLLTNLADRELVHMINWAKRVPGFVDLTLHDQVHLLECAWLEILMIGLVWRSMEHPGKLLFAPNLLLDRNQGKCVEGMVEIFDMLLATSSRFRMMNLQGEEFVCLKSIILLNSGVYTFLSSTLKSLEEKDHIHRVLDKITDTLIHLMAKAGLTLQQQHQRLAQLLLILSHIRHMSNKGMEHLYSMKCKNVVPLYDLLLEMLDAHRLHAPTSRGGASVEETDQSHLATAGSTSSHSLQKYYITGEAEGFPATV
Chain of Thyrotropin receptor (Homo sapiens) (P16473 whole entry, looked up): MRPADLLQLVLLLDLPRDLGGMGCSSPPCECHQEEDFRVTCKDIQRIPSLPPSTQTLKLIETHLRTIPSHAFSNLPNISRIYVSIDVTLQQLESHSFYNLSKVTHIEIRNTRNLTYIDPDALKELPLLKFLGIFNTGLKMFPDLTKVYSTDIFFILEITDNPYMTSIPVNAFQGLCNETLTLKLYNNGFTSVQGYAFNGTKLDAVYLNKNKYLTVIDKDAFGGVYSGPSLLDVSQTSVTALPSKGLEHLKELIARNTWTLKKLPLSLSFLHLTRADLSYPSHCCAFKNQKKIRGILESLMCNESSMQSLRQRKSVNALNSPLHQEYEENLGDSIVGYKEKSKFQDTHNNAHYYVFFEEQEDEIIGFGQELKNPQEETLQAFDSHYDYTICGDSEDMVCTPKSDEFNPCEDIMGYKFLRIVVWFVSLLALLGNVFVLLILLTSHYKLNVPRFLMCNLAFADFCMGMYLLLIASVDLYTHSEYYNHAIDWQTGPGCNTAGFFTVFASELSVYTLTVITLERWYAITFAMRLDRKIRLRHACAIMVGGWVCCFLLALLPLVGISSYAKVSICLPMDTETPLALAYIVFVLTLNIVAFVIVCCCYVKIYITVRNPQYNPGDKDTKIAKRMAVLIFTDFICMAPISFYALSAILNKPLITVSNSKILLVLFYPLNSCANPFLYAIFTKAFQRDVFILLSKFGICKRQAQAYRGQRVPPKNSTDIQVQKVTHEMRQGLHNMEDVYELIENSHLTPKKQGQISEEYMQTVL
Chain of Androgen receptor (Homo sapiens) (P10275 whole entry, looked up): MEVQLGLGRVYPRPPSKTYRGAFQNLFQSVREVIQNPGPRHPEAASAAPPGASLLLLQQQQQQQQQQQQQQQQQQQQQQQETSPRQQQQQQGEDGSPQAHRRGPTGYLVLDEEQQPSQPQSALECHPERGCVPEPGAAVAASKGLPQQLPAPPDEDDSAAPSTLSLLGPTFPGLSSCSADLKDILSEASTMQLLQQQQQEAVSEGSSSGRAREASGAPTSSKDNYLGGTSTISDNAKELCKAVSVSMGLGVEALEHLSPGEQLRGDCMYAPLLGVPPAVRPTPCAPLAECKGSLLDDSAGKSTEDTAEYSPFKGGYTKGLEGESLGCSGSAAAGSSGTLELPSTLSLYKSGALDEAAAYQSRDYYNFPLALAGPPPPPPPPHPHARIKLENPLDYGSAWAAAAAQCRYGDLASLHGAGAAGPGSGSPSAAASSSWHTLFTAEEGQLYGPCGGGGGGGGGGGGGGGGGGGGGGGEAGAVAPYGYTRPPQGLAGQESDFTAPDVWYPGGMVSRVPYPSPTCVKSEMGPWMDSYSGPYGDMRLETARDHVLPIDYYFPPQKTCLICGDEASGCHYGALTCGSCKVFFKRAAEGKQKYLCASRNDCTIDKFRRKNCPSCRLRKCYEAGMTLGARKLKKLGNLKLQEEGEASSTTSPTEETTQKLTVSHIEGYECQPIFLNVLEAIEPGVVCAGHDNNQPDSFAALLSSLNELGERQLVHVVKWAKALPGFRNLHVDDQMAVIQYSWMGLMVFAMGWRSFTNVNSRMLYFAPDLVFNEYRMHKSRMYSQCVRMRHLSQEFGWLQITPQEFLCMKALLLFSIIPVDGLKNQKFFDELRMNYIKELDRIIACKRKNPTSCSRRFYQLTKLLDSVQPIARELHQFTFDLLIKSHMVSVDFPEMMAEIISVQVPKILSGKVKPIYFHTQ

For the compound `CNC(=O)c1c(I)c(NC(=O)CCCCC(=O)Nc2c(I)c(C(=O)O)c(I)c(C(=O)NC)c2I)c(I)c(C(=O)O)c1I`, the Potency entry in assay [1], in assay [2], in assay [4], in [5], in [6] and in assay [7] was “inactive” each time. Besides, the Potency entry in assay [8], in assay [10], in assay [11] and in assay [12] was “inactive” each time. Also, the call in assay [3], in assay [9], in assay [13], in [14], in [15] and in assay [16] was inactive.

Regarding `CCc1cc(S(=O)(=O)O)c2cc(C(C)C)cccc1-2`, the Potency result in assay [1], in assay [2], in [4], in [5], in assay [6] and in assay [7] was “inactive” in each case. For the same compound, the Potency entry in [8], in assay [18], in assay [10], in assay [11] and in assay [12] was “inactive” throughout. The compound was classed as inactive in [3], in assay [17], in [9], in assay [13], in assay [14] and in assay [15]. Also, in assay [16], the call was inactive.

On to `NC(=O)Nc1nc2ccccc2[nH]1`, for which the Potency entry in assay [1], in assay [2], in [4], in assay [5], in assay [6] and in assay [7] was “inactive” in each case. Also, the Potency entry in assay [8], in [10], in assay [11], in assay [12] and in [19] was “inactive” each time. Further, the call in assay [3], in assay [9] and in [15] was inactive.

Regarding `COC[C@H](c1ccc(C(F)(F)F)cc1)N1CCN(C2(C)CCN(C(=O)c3c(C)ncnc3C)CC2)C[C@H]1C`, the Potency entry in assay [1], in assay [2], in assay [4], in assay [5], in assay [7] and in assay [8] was “inactive” each time. The Potency result in [18], in assay [11] and in assay [12] was “inactive” each time. Also, the compound was called inactive in assay [3], in [17], in assay [9], in assay [13], in assay [14] and in [15]. Also, the compound was classed as inactive in [16]. Besides, the Potency in assay [6] was 2660 nM (active).

Consider `O=C1CC2(CCCC2)CC(=O)N1`, for which the Potency entry in assay [1], in assay [2], in [4], in assay [5], in assay [6] and in assay [20] was “inactive” each time. In addition, the Potency result in [8], in assay [18], in assay [10], in assay [11], in assay [12] and in assay [19] was “inactive” in each case. Also, the outcome in [3], in assay [17], in assay [9], in assay [13], in assay [14] and in [15] was inactive. The call in assay [16] was inactive.

As for `COc1ccc(COC=O)cc1`, the Potency result in [1], in [2], in assay [4], in [5], in assay [6] and in [7] was “inactive” each time. Further, the Potency result in assay [8], in assay [18], in assay [10], in assay [11], in assay [12] and in assay [19] was “inactive” in each case. Besides, the result in [3], in [17], in assay [9], in [13], in assay [14] and in assay [15] was inactive. For the same compound, the result in assay [16] was inactive.

Turning to `CCN(CC)C(=O)c1ccc(O)c(OC)c1`, the Potency result in assay [1], in assay [2], in assay [4], in assay [5], in [6] and in assay [7] was “inactive” each time. For the same compound, the Potency result in assay [8], in assay [18], in [10], in [11], in assay [12] and in assay [19] was “inactive” each time. Besides, the compound was called inactive in [3], in assay [17], in [9], in assay [13], in [14] and in [15]. Moreover, in assay [16], the compound was classed as inactive.

Turning to `Nc1nc(F)nc2c1ncn2[C@@H]1O[C@H](CO)[C@@H](O)[C@@H]1O`, the Potency entry in [1], in [2], in assay [4], in [5], in assay [6] and in assay [7] was “inactive” in each case. The Potency entry in [8], in assay [18], in [11], in assay [12] and in assay [19] was “inactive” each time. The result in [3], in assay [9], in assay [14] and in assay [15] was inactive.
